# Assay results: PubChem BioAssay (NCATS)
# Where “and” joins values, the source holds several entries; their conditions need not be identical. Identical values can stand only once. Inconclusive results are not listed. Calls of active or inactive are those of the source. Unless noted, calls come from the whole dose curve; as a rule, active = well fitted curve in the direction sought with a large enough effect; inconclusive = small, poorly fitted or top-dose-only effect, or another doubt; inactive = no such curve, though single readings can be large; an effect the other way counts as inactive or inconclusive.
# What was measured:
# [1] = AP1 Signaling Pathway (AID 357; active = well fitted curve in either direction with a large enough effect, not every such curve was filed as active;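 note: ME-180 reporter cells stimulated with EGF at its EC50 level; % is set by controls: 0 for no effect and ±100 for the full control effect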); details: ME-180 AP-1-bla reporter, EGF-induced, beta-lactamase ratio, 5 h; at 7.69 µM (top of the series) unless noted
# Procedure, shortened: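 AP-1-bla ME-180 cells, Opti-MEM + 0.5% dialyzed FBS, plated overnight 37 °C. Cpd titration + EC50 EGF, 5 h 37 °C. CCF4 2.5 h RT; ex 405, em 460/530 ratio → %activity, AC50.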
# [2] = target: Cytochrome P450 1A2 (Homo sapiens) (UniProt P05177); experiment: p450-cyp1a2 (AID 410; calls by dose curve;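 note: -100% = full effect of reference inhibitor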)
# Chain of Cytochrome P450 1A2 (Homo sapiens) (P05177 whole entry, looked up): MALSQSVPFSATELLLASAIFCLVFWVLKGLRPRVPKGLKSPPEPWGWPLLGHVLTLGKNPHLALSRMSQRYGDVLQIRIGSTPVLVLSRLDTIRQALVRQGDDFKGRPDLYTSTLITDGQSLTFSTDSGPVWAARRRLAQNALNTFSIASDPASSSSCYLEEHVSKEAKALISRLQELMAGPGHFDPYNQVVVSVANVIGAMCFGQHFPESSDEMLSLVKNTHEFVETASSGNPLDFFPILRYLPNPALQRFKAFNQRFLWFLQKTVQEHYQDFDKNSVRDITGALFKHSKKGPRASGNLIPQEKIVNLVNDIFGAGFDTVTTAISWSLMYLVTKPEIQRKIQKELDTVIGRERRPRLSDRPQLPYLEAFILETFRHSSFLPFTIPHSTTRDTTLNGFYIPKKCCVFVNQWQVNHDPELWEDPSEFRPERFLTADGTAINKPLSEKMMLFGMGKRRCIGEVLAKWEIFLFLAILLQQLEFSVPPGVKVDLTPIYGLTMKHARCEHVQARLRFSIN
# Procedure, shortened: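 O-Demethylation of luciferin 6' methyl ether by human CYP1A2 is monitored as luciferase luminescence. Substrate sits at Km (100uM); enzyme is 20nM. Values are scaled to 57 uM furafylline as maximal inhibition.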
# [3] = NFAT Signaling Pathway (AID 444; active = well fitted curve in either direction with a large enough effect, not every such curve was filed as active;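 note: carbachol stimulus at about its EC50 of 1 µM final; % is set by controls: 0 for no effect and ±100 for the full control effect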); details: Jurkat NFAT-bla M1, carbachol, beta-lactamase ratio, 5 h
# Procedure, shortened: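 Jurkat cells with NFAT-driven β-lactamase reporter and co-expressed M1 receptor, stimulated with carbachol (final 1 uM, ~EC50), compound titration, 5 h at 37 °C. CCF4 loaded 1 h at RT; 460/530 nm ratio gave %activity and AC50.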
# [4] = Stat Signaling Pathway (AID 446; active = well fitted curve in either direction with a large enough effect, not every such curve was filed as active;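 note: ME-180 cervical cancer cells given 40 pM IL-6 alongside compound; SIE-controlled beta-lactamase reporter measured as 460/530 nm FRET emission ratio; % is set by controls: 0 for no effect and ±100 for the full control effect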); details: ME-180 (cervical carcinoma) SIE beta-lactamase reporter, IL-6 stimulated, 5 h
# Procedure, shortened: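 Normalization used AC90 stimulation (300 pM IL-6) and AC90 inhibition (125 nM pan-JAK inhibitor at 40 pM IL-6). The underlying signal is SIE-driven beta-lactamase in ME-180 cells after 5 h IL-6 exposure with compound.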
# [5] = target: Glucocorticoid receptor (Homo sapiens) (UniProt P04150); experiment: GR-GFP Redistribution (AID 450;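 active = compounds whose dose series gives a full or clear partial fitted curve of increased nuclear translocation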; note: potency is the fitted concentration of half-maximal effect); details: U2OS GR-GFP nuclear translocation, laser cytometry, 2 h
# Chain of Glucocorticoid receptor (Homo sapiens) (P04150 whole entry, looked up, the tested form may be a part): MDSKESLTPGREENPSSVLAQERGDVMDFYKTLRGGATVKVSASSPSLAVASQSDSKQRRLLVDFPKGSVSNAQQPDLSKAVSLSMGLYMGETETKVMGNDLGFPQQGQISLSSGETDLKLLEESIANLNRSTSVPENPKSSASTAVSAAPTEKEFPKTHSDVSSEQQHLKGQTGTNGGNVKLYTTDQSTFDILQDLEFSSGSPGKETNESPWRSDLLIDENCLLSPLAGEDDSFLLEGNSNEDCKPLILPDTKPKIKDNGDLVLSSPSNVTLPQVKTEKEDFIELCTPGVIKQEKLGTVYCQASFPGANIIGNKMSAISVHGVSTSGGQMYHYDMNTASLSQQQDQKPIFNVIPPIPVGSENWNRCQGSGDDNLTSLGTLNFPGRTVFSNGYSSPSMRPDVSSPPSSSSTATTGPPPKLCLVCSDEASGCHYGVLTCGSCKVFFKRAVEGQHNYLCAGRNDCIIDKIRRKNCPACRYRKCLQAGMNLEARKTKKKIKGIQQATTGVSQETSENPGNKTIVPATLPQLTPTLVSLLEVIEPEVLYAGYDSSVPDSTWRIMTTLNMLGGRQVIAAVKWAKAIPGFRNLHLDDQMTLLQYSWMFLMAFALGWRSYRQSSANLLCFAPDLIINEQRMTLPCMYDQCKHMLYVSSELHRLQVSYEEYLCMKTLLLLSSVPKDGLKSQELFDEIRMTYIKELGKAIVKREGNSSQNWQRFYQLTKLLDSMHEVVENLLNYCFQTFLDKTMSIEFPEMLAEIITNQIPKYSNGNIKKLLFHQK
# [6] = target: Glucocorticoid receptor (Homo sapiens) (UniProt P04150); experiment: GR-EFC Redistribution (AID 451; calls by dose curve; note: potency is the fitted concentration of half-maximal effect); details: CHO-K1 GR-EFC translocation, beta-gal luminescence, 2 h
# Procedure, shortened: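 CHO-K1 cells expressing nuclear EA and GR-ED fragments of b-gal; compounds titrated up to 46 uM final, 2 h at 37 C. GR nuclear translocation read as complemented b-gal luminescence after 1 h RT detection.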
# [7] = target: Mitogen-activated protein kinase 10 (Mus musculus) (UniProt Q61831); experiment: JNK3 AlphaScreen Assay (AID 530; active = well fitted curve in either direction with a large enough effect, not every such curve was filed as active;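 note: kinase came from lysate of stimulated human HepG2 cells; signal reports phosphorylation of biotinylated GST-cJun 1-79 at Ser73 with 10 µM ATP; % is set by controls: 0 for no effect and ±100 for the full control effect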)
# Procedure, shortened: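 Activity was read by AlphaScreen after JNK3-containing HepG2 lysate (cytokine pre-activated) phosphorylated biotinylated GST-cJun with 10 uM ATP at room temperature. Phospho-Ser73 cJun antibody with Protein-A acceptor beads provided detection.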
# [8] = target: 3',5'-cyclic-AMP phosphodiesterase 4B (Homo sapiens) (UniProt Q07343); experiment: qHTS Assay for Inhibitors of PDE-IV (AID 607; active = well fitted activation curve with a large enough effect in the main read-out, with a control signal flat, not every such curve was filed as active; note: % of control where 0% means no effect)
# Chain of 3',5'-cyclic-AMP phosphodiesterase 4B (Homo sapiens) (Q07343 whole entry, looked up): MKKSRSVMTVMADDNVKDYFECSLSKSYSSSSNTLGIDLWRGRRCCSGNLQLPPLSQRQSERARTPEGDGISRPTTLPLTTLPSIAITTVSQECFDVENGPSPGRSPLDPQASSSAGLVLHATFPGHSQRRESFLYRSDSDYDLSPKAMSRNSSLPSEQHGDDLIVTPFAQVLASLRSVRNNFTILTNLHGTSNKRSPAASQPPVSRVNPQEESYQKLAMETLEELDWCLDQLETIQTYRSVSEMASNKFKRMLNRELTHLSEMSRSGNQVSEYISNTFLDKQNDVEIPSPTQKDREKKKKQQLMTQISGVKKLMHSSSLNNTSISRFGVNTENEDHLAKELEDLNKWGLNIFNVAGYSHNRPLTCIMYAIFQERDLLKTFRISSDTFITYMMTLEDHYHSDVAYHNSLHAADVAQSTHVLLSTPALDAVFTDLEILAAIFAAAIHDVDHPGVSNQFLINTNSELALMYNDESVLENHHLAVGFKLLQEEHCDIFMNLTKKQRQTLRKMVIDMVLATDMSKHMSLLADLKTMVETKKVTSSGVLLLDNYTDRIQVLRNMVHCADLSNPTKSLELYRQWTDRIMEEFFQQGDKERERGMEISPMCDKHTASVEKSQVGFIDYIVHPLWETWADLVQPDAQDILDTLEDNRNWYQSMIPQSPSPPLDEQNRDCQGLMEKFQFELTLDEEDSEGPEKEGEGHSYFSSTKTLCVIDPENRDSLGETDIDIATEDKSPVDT
# Procedure, shortened: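 HEK293 ACTOne cells with CNG channel (1000/well), endogenous PDE4; membrane potential dye, compounds up to 22.9 uM final. Fluorescence Ex 535/Em 590; RO 20-1724 (100 uM final) as reference.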
# [9] = target: Cytochrome P450 3A4 (Homo sapiens) (UniProt P08684); experiment: qHTS Assay for Activators of Cytochrome P450 3A4 (AID 885); note: nearly all actives have a fitted effect of over 65% in size
# Chain of Cytochrome P450 3A4 (Homo sapiens) (P08684 whole entry, looked up): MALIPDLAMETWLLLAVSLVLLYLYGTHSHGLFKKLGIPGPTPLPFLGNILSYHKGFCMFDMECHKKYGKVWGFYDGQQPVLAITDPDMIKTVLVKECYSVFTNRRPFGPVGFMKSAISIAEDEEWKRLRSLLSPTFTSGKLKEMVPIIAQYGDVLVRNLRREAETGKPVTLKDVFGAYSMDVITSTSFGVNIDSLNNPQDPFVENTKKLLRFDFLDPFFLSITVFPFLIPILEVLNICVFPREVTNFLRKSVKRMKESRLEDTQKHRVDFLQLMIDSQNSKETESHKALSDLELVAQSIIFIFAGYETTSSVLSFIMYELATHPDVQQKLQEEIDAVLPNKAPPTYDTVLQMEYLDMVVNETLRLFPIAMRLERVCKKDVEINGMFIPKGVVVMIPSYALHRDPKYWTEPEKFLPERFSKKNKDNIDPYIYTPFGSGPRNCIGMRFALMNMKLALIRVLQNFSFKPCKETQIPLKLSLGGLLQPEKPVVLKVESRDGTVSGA
# Procedure, shortened: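 Human CYP3A4 dealkylates Luciferin-PPXE to luciferin, which luciferase detection converts to light. Substrate was at its KM (25uM), buffer 200mM KPO4, reaction 60 min at RT.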
# [10] = qHTS Assay for Lipid Storage Modulators (AID 1519; calls by dose curve); details: Drosophila S3 cells, BODIPY lipid droplet/cell ratio, laser cytometry, cells loaded with oleic acid
# Procedure, shortened: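 Cells seeded at 5,000 per well were treated with compounds over a concentration series and loaded with oleic acid (400 uM, as added). Lipid droplet fluorescence (488 nm excitation, 500-530 nm channel) was read by laser-scanning cytometry and normalized to 20 uM Triacsin C.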
# [11] = target: Ubiquitin carboxyl-terminal hydrolase 1 (Homo sapiens) (UniProt O94782); experiment: Inhibitors of USP1/UAF1: Pilot qHTS (AID 504865);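 note: rhodamine fluorescence freed from ubiquitin-rhodamine substrate followed over time; top concentration of the series differs between compounds; % is set by controls: 0 for no effect and ±100 for the full control effect; nearly all actives have a fitted effect of over 35% in size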
# Chain of Ubiquitin carboxyl-terminal hydrolase 1 (Homo sapiens) (O94782 whole entry, looked up): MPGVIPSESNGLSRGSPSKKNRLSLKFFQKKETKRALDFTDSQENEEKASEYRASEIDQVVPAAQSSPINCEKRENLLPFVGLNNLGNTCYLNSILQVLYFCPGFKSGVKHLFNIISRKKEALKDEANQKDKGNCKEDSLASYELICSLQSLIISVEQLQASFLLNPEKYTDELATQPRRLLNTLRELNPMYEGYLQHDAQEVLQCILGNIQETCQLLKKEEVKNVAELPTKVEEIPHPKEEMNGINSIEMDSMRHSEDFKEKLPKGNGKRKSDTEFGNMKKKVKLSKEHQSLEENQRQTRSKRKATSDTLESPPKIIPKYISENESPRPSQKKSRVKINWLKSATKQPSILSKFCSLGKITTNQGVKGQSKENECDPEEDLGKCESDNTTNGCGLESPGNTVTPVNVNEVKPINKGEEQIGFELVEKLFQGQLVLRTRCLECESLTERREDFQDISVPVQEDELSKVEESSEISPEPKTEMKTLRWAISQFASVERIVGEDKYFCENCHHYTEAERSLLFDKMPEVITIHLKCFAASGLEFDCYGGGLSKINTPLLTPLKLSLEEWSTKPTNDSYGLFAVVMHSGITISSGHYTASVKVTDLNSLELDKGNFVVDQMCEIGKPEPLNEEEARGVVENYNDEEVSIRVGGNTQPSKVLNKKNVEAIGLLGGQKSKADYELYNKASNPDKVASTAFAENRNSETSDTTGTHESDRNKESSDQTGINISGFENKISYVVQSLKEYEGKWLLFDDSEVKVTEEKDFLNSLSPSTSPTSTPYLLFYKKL
# Procedure, shortened: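 1nM USP1/UAF1 + cpd, 15 min RT; start w/ Ub-Rho 150nM final; kinetic FL 480/540 nm, 6 reads q60 s. Buffer 50mM HEPES pH 7.8, 0.5mM EDTA, 1mM TCEP, 0.01% Tween-20, 0.1 mg/ml BSA.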
# [12] = qHTS profiling for inhibitors of Plasmodium falciparum proliferation (AID 504749);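 note: 0% = DMSO vehicle and full inhibition = artemisinin control; nearly all actives have a fitted effect of over 60% in size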; details: P. falciparum in erythrocytes, SYBR Green DNA, 72 h
# Procedure, shortened: (§1)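 Each compound contacts P. falciparum-infected red blood cells for 72 h at 37 C; lysis buffer (Tris, EDTA, saponin, Triton X, SYBR Green I) is added and fluorescence measured next morning; values normalized to controls.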
# AS120 = experiment: as above; details: P. falciparum in erythrocytes, SYBR Green DNA, 72 h; series mostly up to 28.7 µM
# Procedure, shortened: as §1
# CP203 = experiment: as above; details: P. falciparum in erythrocytes, SYBR Green DNA, 72 h; series mostly up to 12.8 µM
# Procedure, shortened: as §1
# CP291 = experiment: as above; details: P. falciparum in erythrocytes, SYBR Green DNA, 72 h; series mostly up to 12.8 µM
# Procedure, shortened: as §1
# DFO2036 = experiment: as above; details: P. falciparum in erythrocytes, SYBR Green DNA, 72 h; series mostly up to 12.8 µM
# Procedure, shortened: as §1
# [13] = target: Cytochrome P450 3A4 (Homo sapiens) (UniProt P08684); experiment: qHTS Assay for Inhibitors and Substrates of Cytochrome P450 3A4 (AID 884); note: potency is the fitted concentration of half-maximal effect; nearly all actives have a fitted effect of over 50% in size
# Procedure, shortened: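 Luminescent readout of luciferin produced by CYP3A4 (20 nM) dealkylation of Luciferin-PPXE, 25 uM (its KM). NADPH-driven reaction ran 60 min at RT after 10 min compound preincubation; data scaled to 57 uM ketoconazole as 100% inhibition.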
# [14] = at 7.69 µM (top of the series) unless noted
# [15] = measured here: cell count channel max response
# [16] = measured here: lipid channel max response
# [17] = at 12.8 µM (top of the series), parasite line A
# [18] = at 12.8 µM (top of the series), parasite line B
# [19] = at 28.7 µM (top of the series), parasite line A
# [20] = at 28.7 µM (top of the series), parasite line B
compound,measurement,setting,value
COc1ccc(C[C@@H]2c3cc(OC)c(OC)cc3CC[N@+]2(C)CCC(=O)OCCCCCOC(=O)CC[N@@+]2(C)CCc3cc(OC)c(OC)cc3[C@H]2Cc2ccc(OC)c(OC)c2)cc1OC,"activity change, negative = inhibition",[1],-6.73% [at 17.2 µM] (inactive)
same,Potency,[2],inactive
same,"activity change, negative = inhibition",[3]; [14],-23.4% [at 17.2 µM] (inactive)
same,"activity, negative = inhibition",[4]; [14],10.6% [at 17.2 µM] (inactive)
same,Potency,[5],> 20.6 µM (inactive)
same,Potency,[6],> 20.6 µM (inactive)
same,Potency,[7],inactive
same,Potency,[8],inactive
same,Potency,[9],inactive
same,"activity change, negative = inhibition",[10]; at 25.7 µM (top of the series),-3.87% (inactive)
same,max response,[10]; [15],15.3%
same,max response,[10]; [16],6.6%
same,Potency,[11],inactive
same,"activity, negative = inhibition",[12]; [17],-5.94% (inactive)
same,"activity, negative = inhibition",[12]; [18],13.8% (inactive)
same,Potency,AS120,inactive
same,Potency,CP203,inactive
same,Potency,CP291,inactive
same,Potency,DFO2036,inactive
C[C@@H]1COc2c(N3CCN(C)CC3)c(F)cc3c(=O)c(C(=O)O)cn1c23,Potency,[2],inactive
same,"activity change, negative = inhibition",[3]; at 17.2 µM (top of the series),-4.07% (inactive)
same,"activity change, negative = inhibition",[3]; at 38 µM (top of the series),4.93% (inactive)
same,"activity, negative = inhibition",[4]; at 17.2 µM (top of the series),4.46% (inactive)
same,"activity, negative = inhibition",[4]; at 38 µM (top of the series),-5.77% (inactive)
same,Potency,[7],inactive
same,"activity change, negative = inhibition",[10]; at 25.7 µM (top of the series),-0.7% (inactive)
same,max response,[10]; [15],-7.85%
same,max response,[10]; [16],-10.5%
same,"activity, negative = inhibition",[12]; [19],3.1% (inactive)
same,"activity, negative = inhibition",[12]; [20],11.1% (inactive)
same,Potency,AS120,inactive
same,Potency,CP203,inactive
same,Potency,CP291,inactive
same,Potency,DFO2036,inactive
CC1(C)S[C@@H]2[C@H](NC(=O)[C@H](C(=O)O)c3ccsc3)C(=O)N2[C@H]1C(=O)O,"activity change, negative = inhibition",[1],-4.81% [at 17.2 µM] (inactive) and 2.77% [at 17.2 µM] (inactive)
same,Potency,[2],inactive
same,"activity change, negative = inhibition",[3]; [14],-7.87% [at 17.2 µM] (inactive) and 25.2% [at 17.2 µM] (inactive)
same,"activity, negative = inhibition",[4]; [14],6.96% [at 17.2 µM] (inactive) and -0.401% [at 17.2 µM] (inactive)
same,Potency,[5],> 20.6 µM (inactive)
same,Potency,[6],> 20.6 µM (inactive)
same,Potency,[7],inactive
same,Potency,[8],inactive
same,"activity change, negative = inhibition",[10]; at 25.7 µM (top of the series),1.08% (inactive)
same,max response,[10]; [15],-10.5%
same,max response,[10]; [16],-8.09%
same,Potency,[11],inactive
same,"activity, negative = inhibition",[12]; [19],-4.85% (inactive)
same,"activity, negative = inhibition",[12]; [20],17.9% (inactive)
same,Potency,AS120,inactive
same,Potency,CP203,inactive
same,Potency,CP291,inactive
same,Potency,DFO2036,inactive
Cn1c(=O)c2c(ncn2C[C@@H](O)CO)n(C)c1=O,"activity change, negative = inhibition",[1],9.72% [at 17.2 µM] (inactive)
same,Potency,[2],inactive
same,"activity change, negative = inhibition",[3]; [14],-4.3% [at 17.2 µM] (inactive)
same,"activity, negative = inhibition",[4]; [14],11.3% [at 17.2 µM] (inactive)
same,Potency,[5],> 20.6 µM (inactive)
same,Potency,[6],> 20.6 µM (inactive)
same,Potency,[7],inactive
same,Potency,[8],inactive
same,"activity change, negative = inhibition",[10]; at 25.7 µM (top of the series),0.654% (inactive)
same,max response,[10]; [15],-0.539%
same,max response,[10]; [16],-0.706%
same,Potency,[11],inactive
same,"activity, negative = inhibition",[12]; [17],0.439% (inactive)
same,"activity, negative = inhibition",[12]; [18],-2.95% (inactive)
same,Potency,AS120,inactive
same,Potency,CP203,inactive
same,Potency,CP291,inactive
same,Potency,DFO2036,inactive
CC(=O)Oc1cc(OC(C)=O)c2c(c1)OC(c1ccc(OC(C)=O)c(OC(C)=O)c1)C(OC(C)=O)C2 (stereo unspecified),Potency,[13],31.6 µM (active)
same,Potency,[9],inactive
same,"activity change, negative = inhibition",[10]; at 57.5 µM (top of the series),6.42% (inactive) and -10.2% (inactive)
same,max response,[10]; [15],0.329% and -6.77%
same,max response,[10]; [16],6.69% and -15%
same,Potency,[11],inactive
